Laboratory results reported in PubChem BioAssay (Tox21).
Inconclusive results are not listed. Activity calls are given as the source filed them. Unless noted, calls follow the shape of the dose curve; as a rule, active = well fitted curve in the direction sought with a large enough effect in the repeat runs; inconclusive = weak or mixed curves; inactive = no such curve, though single readings can be large; an effect the other way counts as inactive or inconclusive.

How the values were obtained:
[1] = qHTS assay to identify small molecule antagonists of the retinoid-related orphan receptor gamma (ROR-gamma) signaling pathway - cell viability counter screen (AID 1159520); also: % is scaled to controls: 0 for no effect and ±100 for the full control effect; nearly all actives have a fitted effect of over 50% in size
Method in brief: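 Tet-on ROR gamma CHO cells were given compounds for 2 hr, then doxycycline hyclate at 1 uM final, and incubated 16 hr at 37 C. Viability was measured as ATP content by CellTiter-Glo luminescence.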

[2] = target: Nuclear receptor ROR-gamma (Homo sapiens) (UniProt P51449); assay: qHTS assay to identify small molecule antagonists of the retinoid-related orphan receptor gamma (ROR-gamma) signaling pathway (AID 1159521;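 also: CHO cells with doxycycline inducible ROR-gamma driving an RORE luciferase reporter; top concentration of the series differs between compounds; % is scaled to controls: 0 for no effect and ±100 for the full control effect; nearly all actives have a fitted effect of over 50% in size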)
Method in brief: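 Cells were plated, rested 4 h at 37 C, exposed to compounds for 2 h, then given 1 uM final doxycycline hyclate to induce RORγ expression. After 16 h, ONE-Glo luminescence from the ROR response element reporter was measured.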

[3] = qHTS assay to identify small molecule agonists of the AP-1 signaling pathway - cell viability counter screen (AID 1159525; calls by dose curve; also: nearly all actives have a fitted effect of over 55% in size)
Method in brief: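 Same-well cytotoxicity counter screen of the Tox21 10K library in ME-180 cells. The readout is ATP-dependent luminescence after 5 h compound treatment. Data are normalised to DMSO and tetra n-octyl ammonium bromide controls.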

[4] = qHTS assay to identify small molecule agonists of the AP-1 signaling pathway (AID 1159526; calls by dose curve; also: % is scaled to controls: 0 for no effect and ±100 for the full control effect)
[5] = target: Retinoic acid receptor RXR-alpha (Homo sapiens) (UniProt P19793); assay: qHTS assay to identify small molecule agonists of the RXR signaling pathway (AID 1159527; calls by dose curve; also: % is scaled to controls: 0 for no effect and ±100 for the full control effect; nearly all actives have a fitted effect of over 35% in size)
Method in brief: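 Cells plated at 2,000/well, rested 5 hr at 37 C, pin-dosed with DMSO compound solutions, incubated 16 hr, then loaded with B/G FRET substrate for 2 hr at RT before dual-emission fluorescence reading.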

[6] = qHTS assay to identify small molecule agonists of the RXR signaling pathway - cell viability counter screen (AID 1159529); also: nearly all actives have a fitted effect of over 50% in size; also: potency is read from the fitted curve at half-maximal effect;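 as to activity change, negative = cytotoxicity: HEK 293T cells carrying an RXR-alpha UAS beta-lactamase reporter; series mostly up to about 77 µM; % is scaled to controls: 0 for no effect and ±100 for the full control effect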
Method in brief: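 Steps: seed RXR-alpha-UAS-bla HEK 293T cells in assay medium containing 2% charcoal-stripped FBS; incubate 5 hr; add compounds in DMSO; incubate 16 hr at 37 C; after the bla read, add CellTiter-Glo and read luminescence at 30 min.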

[7] = qHTS assay to identify small molecule antagonists of the retinoid acid receptor (RAR) signaling pathway - cell viability counter screen (AID 1159551); also: nearly all actives have a fitted effect of over 35% in size; also: potency is read from the fitted curve at half-maximal effect; as to activity change, negative = cytotoxicity: % is scaled to controls: 0 for no effect and ±100 for the full control effect
Method in brief: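 Cytotoxicity counter screen: ATP content quantified by CellTiter-Glo luminescence in C3RL4 cells treated 6 hr at 37 C with compound and retinol (1 uM final). Cells plated at 1,000/well and cultured overnight before dosing.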

[8] = qHTS assay to identify small molecule antagonists of the peroxisome proliferator-activated receptor delta (PPARd) signaling pathway - cell viability counter screen (AID 743213); also: potency is read from the fitted curve at half-maximal effect; nearly all actives have a fitted effect of over 50% in size
Method in brief: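 PPARd-bla HEK293H cells were treated with compounds plus agonist L165041 (300 nM final) for 17 h at 37 C. Viability was then read in the same wells by CellTiter-Glo luminescence after 30 min at room temperature.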

[9] = qHTS assay to identify small molecule agonists of the farnesoid-X-receptor (FXR) signaling pathway - cell viability counter screen (AID 743218); also: nearly all actives have a fitted effect of over 45% in size; also: potency is read from the fitted curve at half-maximal effect
Method in brief: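 Viability counter screen in the same wells: CellTiter-Glo luminescence, 30 min room-temperature incubation, measured after the beta-lactamase read. Cells were GeneBLAzer FXR-UAS-bla HEK 293T, compound-treated 16 h at 37C.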

[10] = qHTS assay to identify small molecule antagonists of the farnesoid-X-receptor (FXR) signaling pathway - cell viability counter screen (AID 743221; active = well fitted cell-killing curve with a large enough effect in the repeat runs, not every such curve was filed as active)
Method in brief: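 Multiplexed counter screen: viability of FXR-bla HEK 293T cells under agonist stimulation by chenodeoxycholic acid (50 uM, final) and test compound for 16 h at 37 C, measured by CellTiter-Glo luminescence in the reporter wells.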

[11] = qHTS assay to identify small molecule agonists of the endoplasmic reticulum stress response signaling pathway - cell viability counter screen (AID 1159517; calls by dose curve; also: nearly all actives have a fitted effect of over 50% in size; also: potency is read from the fitted curve at half-maximal effect)
Method in brief: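 In parallel with the ESRE reporter read, cytotoxicity was scored by CellTiter-Glo luminescence (30 min, room temperature) on HeLa ESRE-bla cells dosed for 5 hr.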

[12] = qHTS assay to identify small molecule agonists of the vitamin D receptor (VDR) signaling pathway - cell viability counter screen (AID 743224)
Method in brief: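 Counter screen run in the same wells as the VDR-bla reporter assay: CellTiter-Glo luminescence, 30 min at room temperature, after 16 h compound treatment at 37C of cells pre-plated for 4 h.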

[13] = qHTS assay to identify small molecule antagonists of the vitamin D receptor (VDR) signaling pathway - cell viability counter screen (AID 743225); also: nearly all actives have a fitted effect of over 50% in size; also: potency is read from the fitted curve at half-maximal effect
Method in brief: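 HEK293T VDR-bla; cpd + 1a,25-(OH)2D3 3 nM final, 16 h 37C/5% CO2; B/G FRET substrate 2 h RT; then CellTiter-Glo 30 min RT, luminescence.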

[14] = target: Vitamin D3 receptor (Homo sapiens) (UniProt P11473); assay: qHTS assay to identify small molecule antagonists of the vitamin D receptor (VDR) signaling pathway (AID 743223; active = well fitted inhibition curve with a large enough effect in the signal ratio in the repeat runs, not every such curve was filed as active; the % refers to the signal ratio; also: % is scaled to controls: 0 for no effect and ±100 for the full control effect)
Method in brief: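 Cells carrying a VDR-driven beta-lactamase reporter (VDR-bla) were co-treated with compound and 3 nM final 1alpha,25-dihydroxyvitamin D3 for 16 h at 37C; reporter activity was measured as FRET substrate fluorescence after 2 h at room temperature.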

Retinoic acid receptor RXR-alpha (Homo sapiens), sequence (P19793 whole entry, looked up): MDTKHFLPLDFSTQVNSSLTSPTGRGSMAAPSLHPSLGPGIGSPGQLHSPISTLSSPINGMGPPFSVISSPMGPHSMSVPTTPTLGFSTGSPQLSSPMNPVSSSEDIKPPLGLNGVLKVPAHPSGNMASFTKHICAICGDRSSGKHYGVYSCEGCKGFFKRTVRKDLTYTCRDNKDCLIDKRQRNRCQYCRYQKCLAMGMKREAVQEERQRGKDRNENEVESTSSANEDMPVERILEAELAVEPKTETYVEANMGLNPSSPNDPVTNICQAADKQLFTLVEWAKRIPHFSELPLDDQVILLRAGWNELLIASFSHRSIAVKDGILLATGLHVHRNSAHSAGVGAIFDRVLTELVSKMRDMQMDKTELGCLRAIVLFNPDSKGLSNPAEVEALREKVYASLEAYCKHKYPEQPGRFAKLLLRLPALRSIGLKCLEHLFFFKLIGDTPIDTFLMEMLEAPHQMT
Vitamin D3 receptor (Homo sapiens), sequence (P11473 whole entry, looked up): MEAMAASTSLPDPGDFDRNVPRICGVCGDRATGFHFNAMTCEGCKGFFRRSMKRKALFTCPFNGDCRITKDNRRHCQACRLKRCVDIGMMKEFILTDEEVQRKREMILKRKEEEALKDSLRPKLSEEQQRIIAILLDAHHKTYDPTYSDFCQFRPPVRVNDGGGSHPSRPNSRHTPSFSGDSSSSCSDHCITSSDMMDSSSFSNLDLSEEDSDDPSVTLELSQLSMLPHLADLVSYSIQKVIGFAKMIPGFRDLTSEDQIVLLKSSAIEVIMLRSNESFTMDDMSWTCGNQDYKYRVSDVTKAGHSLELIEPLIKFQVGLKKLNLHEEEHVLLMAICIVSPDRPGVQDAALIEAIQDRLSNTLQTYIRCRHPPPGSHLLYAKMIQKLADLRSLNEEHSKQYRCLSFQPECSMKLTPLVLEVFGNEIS

CCC(=O)CC(C)CC (configuration not stated)
inactive: activity, negative = cytotoxicity [1] 6.35% [at 0.349 µM] | activity change, negative = inhibition [2] 0.102% [at 0.35 µM] | viability change, negative = cytotoxic [3] 5.42% [at 0.29 µM] | activation [4] -5.51% [at 0.29 µM] | activation [5] 2.44% [at 0.29 µM] | activity change, negative = cytotoxicity [6] -1.51% [at 0.29 µM]

CCC1CCCCC1
inactive: Potency [1] | Potency [2] | Potency [3] | Potency [4] | Potency [5] | Potency [6]

CO[Si](CCCNCCNCCN)(OC)OC
inactive: Potency [1] | Potency [2] | Potency [3] | Potency [4] | Potency [5] | Potency [6] | Potency [7]

O=CC1CC1
inactive: Potency [1] | Potency [2] | Potency [3] | Potency [4] | Potency [5] | Potency [6] | Potency [7]

Cc1c(-c2ccc(O)cc2)n(Cc2ccc(OCCN3CCCCCC3)cc2)c2ccc(O)cc12
active: Potency [8] 26.6 µM | Potency [9] 29.8 µM | Potency [10] 29.8 µM | Potency [6] 26.8 µM
inactive: Potency [11]

O=c1cccc[nH]1
inactive: Potency [1] | Potency [2] | Potency [3] | Potency [4] | Potency [5] | Potency [6]

CC(C)CCOCCC(C)C
inactive: Potency [1] | Potency [2] | Potency [3] | Potency [4] | Potency [5] | Potency [6]

c1cc[nH]c1
inactive: Potency [1] | Potency [2] | Potency [3] | Potency [4] | Potency [5] | Potency [6]

Oc1cc2ccccc2cc1O
inactive: Potency [1] | Potency [2] | Potency [3] | Potency [4] | Potency [5] | Potency [6] | Potency [7]

CCCCCCCCCCCCN(CCO)CCO
active: Potency [8] 48.8 µM | Potency [9] 54.7 µM | Potency [12] 30.8 µM | Potency [13] 43.5 µM | Potency [11] 43.5 µM | Potency [6] 24.4 µM | Potency [7] 68.3 µM

C=CC(=C)CC/C=C(\C)CCC=C(C)C
inactive: activity, negative = cytotoxicity [1] 3.07% [at 19 µM] | activity change, negative = inhibition [2] 0.326% [at 19 µM] | viability change, negative = cytotoxic [3] 2.62% [at 15.8 µM] | activation [4] -1.16% [at 15.8 µM] | activation [5] -18.2% [at 15.8 µM] | activity change, negative = cytotoxicity [6] -8.98% [at 15.8 µM] | activity change, negative = cytotoxicity [7] -0.128% [at 19 µM]

CCCCCCS
inactive: Potency [1] | Potency [2] | Potency [3] | Potency [4] | Potency [5] | Potency [6] | Potency [7]

CC1(C)COCN1
inactive: Potency [1] | Potency [2] | Potency [3] | Potency [4] | Potency [5] | Potency [6]

CCOC(=O)CC(C)O (configuration not stated)
inactive: Potency [1] | Potency [2] | Potency [3] | Potency [4] | Potency [5] | Potency [6] | Potency [7]

Cc1cc(=O)[nH]c(=O)[nH]1
inactive: Potency [1] | Potency [2] | Potency [3] | Potency [4] | Potency [5] | Potency [6] | Potency [7]

CCCCCCCC(C)=O
inactive: Potency [1] | Potency [2] | Potency [3] | Potency [4] | Potency [5] | Potency [6] | Potency [7]

CCCCCCCCCCc1ccccc1
inactive: Potency [1] | Potency [2] | Potency [3] | Potency [4] | Potency [5] | Potency [6] | Potency [7]

CCOCN(C(=O)CS(=O)(=O)O)c1c(C)cccc1CC
inactive: Potency [1] | Potency [2] | Potency [3] | Potency [4] | Potency [5] | Potency [6] | Potency [7]

CCCCOC(=O)C(C)CC (configuration not stated)
inactive: Potency [9] | Potency [14] | Potency [13] | Potency [1] | Potency [2] | Potency [3] | Potency [4] | Potency [5] | Potency [6] | Potency [7]
active: Potency [8] 49 µM | Potency [12] 24.5 µM

CCN(CC)c1cccc(C)c1
inactive: Potency [1] | Potency [2] | Potency [3] | Potency [4] | Potency [6] | Potency [7]

CC(=O)C=O
inactive: Potency [1] | Potency [2] | Potency [3] | Potency [4] | Potency [6]

Cc1cnccn1
inactive: Potency [1] | Potency [2] | Potency [3] | Potency [4] | Potency [5] | Potency [6] | Potency [7]

Cc1cccc(N(C)C)c1
inactive: Potency [1] | Potency [2] | Potency [3] | Potency [4] | Potency [6] | Potency [7]

CCOC(OCC)C(=O)c1ccccc1
inactive: Potency [1] | Potency [2] | Potency [3] | Potency [4] | Potency [5] | Potency [6] | Potency [7]

CC1=CP(=O)(c2ccccc2)CC1 (configuration not stated)
inactive: Potency [1] | Potency [2] | Potency [3] | Potency [4] | Potency [5] | Potency [6] | Potency [7]

CCc1c(C(=O)O)c(=O)cnn1-c1ccc(Cl)cc1
inactive: Potency [1] | Potency [2] | Potency [3] | Potency [4] | Potency [5] | Potency [6] | Potency [7]

OCCC(O)CO (configuration not stated)
inactive: Potency [1] | Potency [2] | Potency [3] | Potency [4] | Potency [5] | Potency [6] | Potency [7]

CC(C)(C)c1cc(CCC(=O)NCCCCCCNC(=O)CCc2cc(C(C)(C)C)c(O)c(C(C)(C)C)c2)cc(C(C)(C)C)c1O
inactive: Potency [1] | Potency [2] | Potency [3] | Potency [4] | Potency [5] | Potency [6] | Potency [7]

C/C=C/CO
inactive: Potency [1] | Potency [2] | Potency [3] | Potency [4] | Potency [5] | Potency [6] | Potency [7]

CC[N+](CC)(CC)Cc1ccccc1
inactive: Potency [1] | Potency [2] | Potency [3] | Potency [4] | Potency [5] | Potency [6] | Potency [7]

CS(C)(=O)=O
inactive: Potency [1] | Potency [2] | Potency [3] | Potency [4] | Potency [5] | Potency [6] | Potency [7]

Clc1nc2ccccc2s1
inactive: Potency [1] | Potency [2] | Potency [3] | Potency [4] | Potency [5] | Potency [6] | Potency [7]

CC(C)=CC1CC(C)CCO1 (configuration not stated)
inactive: Potency [1] | Potency [2] | Potency [3] | Potency [4] | Potency [5] | Potency [6] | Potency [7]

CCCCOCC
inactive: Potency [1] | Potency [2] | Potency [3] | Potency [4] | Potency [5] | Potency [6] | Potency [7]

CCOCOCC
inactive: Potency [1] | Potency [2] | Potency [3] | Potency [4] | Potency [5] | Potency [6] | Potency [7]

CCCCCCCOC(=O)c1ccccc1C(=O)OCCCCCCC
inactive: Potency [1] | Potency [2] | Potency [3] | Potency [4] | Potency [5] | Potency [6] | Potency [7]

CC(=O)O[C@@H]1C[C@@H]2CC[C@@]1(C)C2(C)C
inactive: Potency [1] | Potency [2] | Potency [3] | Potency [4] | Potency [5] | Potency [6] | Potency [7]

O=S(=O)(O)c1cc(S(=O)(=O)O)c2ccc3c(S(=O)(=O)O)cc(S(=O)(=O)O)c4ccc1c2c43
inactive: activity, negative = cytotoxicity [1] 3.7% [at 19 µM] | activity change, negative = inhibition [2] 12.6% [at 19 µM] | viability change, negative = cytotoxic [3] -1.68% [at 15.8 µM] | activation [4] -3.16% [at 15.8 µM] | activity change, negative = cytotoxicity [6] -4.37% [at 15.8 µM]
